# The list is not random: actives were taken first. Their share in the collection is about 2.4%.
# Pol kappa inh-1 = qHTS for Inhibitors of Polymerase Kappa; DNA polymerase kappa (Homo sapiens), Q9UBT6; purified Pol kappa, fluorescent DNA synthesis assay, 10 min; Potency, µM (series often up to 107 µM), hits mostly inhibitors; 400,000 compounds, 0.53% hits; AID 588579, 2011
# Target sequence (Q9UBT6 whole entry, looked up): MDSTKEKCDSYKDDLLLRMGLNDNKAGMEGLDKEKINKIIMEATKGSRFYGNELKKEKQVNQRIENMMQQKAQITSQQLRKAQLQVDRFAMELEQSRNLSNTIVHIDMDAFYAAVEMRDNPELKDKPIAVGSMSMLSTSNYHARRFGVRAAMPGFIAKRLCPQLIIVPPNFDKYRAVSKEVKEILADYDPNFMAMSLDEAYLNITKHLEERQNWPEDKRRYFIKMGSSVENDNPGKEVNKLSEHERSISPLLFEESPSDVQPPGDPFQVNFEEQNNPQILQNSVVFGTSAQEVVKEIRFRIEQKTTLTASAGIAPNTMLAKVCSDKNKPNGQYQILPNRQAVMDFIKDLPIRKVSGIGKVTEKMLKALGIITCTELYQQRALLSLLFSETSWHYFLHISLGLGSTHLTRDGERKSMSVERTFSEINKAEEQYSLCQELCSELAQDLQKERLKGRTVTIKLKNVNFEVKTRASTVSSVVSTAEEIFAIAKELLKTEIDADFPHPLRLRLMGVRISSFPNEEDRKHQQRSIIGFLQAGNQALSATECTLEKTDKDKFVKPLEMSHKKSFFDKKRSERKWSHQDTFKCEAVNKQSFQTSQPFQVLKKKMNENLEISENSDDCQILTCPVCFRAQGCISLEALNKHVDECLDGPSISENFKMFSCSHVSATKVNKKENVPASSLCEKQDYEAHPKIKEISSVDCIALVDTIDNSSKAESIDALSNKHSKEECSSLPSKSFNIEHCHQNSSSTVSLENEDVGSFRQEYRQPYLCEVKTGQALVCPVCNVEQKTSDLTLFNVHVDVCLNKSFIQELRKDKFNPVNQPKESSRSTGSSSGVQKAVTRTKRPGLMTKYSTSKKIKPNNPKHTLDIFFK
#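 Here, compound and 10 nM enzyme are combined for 15 min at room temperature; adding 50 nM substrate (final) starts DNA synthesis, tracked by fluorescence at 0 and 10 min against buffer-only wells.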
# WRN helicase inh = qHTS for Inhibitors of WRN Helicase | Bifunctional 3'-5' exonuclease/ATP-dependent helicase WRN (Homo sapiens), Q14191 | WRN helicase unwinding, fluorescent forked duplex, kinetic | Potency, µM (series often up to 114 µM), actives largely listed as inhibitors | 360,000 compounds, 0.46% hits | AID 651768, 2012; further: nearly all actives have a fitted effect of over 55% in size
#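 Primary qHTS, 1536-well format. 20 nM WRN + compound, 15 min RT; start with 100 nM forked fluorophore/quencher duplex, 2 mM ATP (final); kinetic read ex 525/em 598 nm.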
# Pol eta inh-1 = qHTS for Inhibitors of Polymerase Eta; 390,000 compounds, 1.2% hits; Potency, µM (top dose mostly 114 µM), usual class: inhibitors; recombinant Pol eta, fluorescent DNA replication assay; AID 588591, 2011
#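 Pol eta (10 nM) was preincubated with compounds for 15 min at room temperature, after which fluorescent replication substrate (50 nM final) was added to start the reaction. Fluorescence was read kinetically at 0 and 10 min.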
# Pol iota inh = qHTS for Inhibitors of Polymerase Iota; DNA polymerase iota (Homo sapiens), Q9UNA4; Pol iota fluorescent replication assay, 10 min; Potency, µM (titrated, usually from 115 µM), hits mostly inhibitors; 390,000 compounds, 1% hits; AID 588590, 2011
#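 Pol iota at 10 nM preincubated 15 min with compounds at room temperature; reaction started with fluorescent substrate, 50 nM final. Fluorescence read kinetically at 0 and 10 min; buffer-only wells as negative control.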
# FEN1 inh = qHTS Assay for the Inhibitors of Human Flap endonuclease 1 (FEN1) | Recombinant FEN1 flap cleavage, fluorescence, 15 min | Potency, µM (titrated, usually from 114 µM), most hits filed as inhibitors | 390,000 compounds, 0.35% hits; further: nearly all actives have a fitted effect of over 65% in size
#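 Read-out was taken twice, immediately and after 15 min, following addition of 50 nM substrate to 10 nM FEN1 that had sat with test compound for 15 min at room temperature. Curves came from a four-parameter Hill model.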
# Pol beta inh = qHTS Assay for Inhibitors of DNA Polymerase Beta; 340,000 compounds, 1.3% hits; AID 485314, 2010; Pol beta primer extension/strand displacement, fluorescence kinetic; P06746; Potency, µM (titrated, usually from 114 µM), usual class: inhibitors
#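 10 nM enzyme + cpd, 15 min RT; start with substrate 50 nM final; read 0 min and after 10 min RT. Corrected, normalized data; 4-parameter Hill curve fit.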
# PGK validate = qHTS for inhibitors of Phosphogylcerate Kinase: Hit Validation Screen | shares compounds with Pol kappa inh-1 | TbPGK coupled GAPDH assay, Kinase-Glo luminescence | Potency, µM (highest dose often 57.5 µM), actives largely listed as inhibitors | 500 compounds, 79% hits; further: nearly all actives have a fitted effect of over 65% in size
# Pol iota confirm = qHTS for Inhibitors of Polymerase Iota: Confirmatory Assay for Cherry-picked Compounds; Potency, µM, hits mostly inhibitors; 1,500 compounds, 77% hits; shares compounds with Pol kappa inh-1; Pol iota primer extension, TAMRA/BHQ fluorescence
# GALK confirm = Confirmation Assay for Inhibitors of Human Galactokinase (GALK); Potency, µM (highest dose often 115 µM), most hits filed as inhibitors; shares compounds with Pol eta inh-1; purified GALK, Kinase-Glo ATP depletion luminescence; 150 compounds, 70% hits; AID 2015, 2009
# GALK redox cs = Confirmatory Assay for Inhibitors of Human Galactokinase (GALK): Phenol-HRP redox assay counterscreen. shares compounds with Pol eta inh-1. Phenol red-HRP H2O2 redox cycling, absorbance 600 nm. Potency, µM (highest dose often 115 µM), most hits filed as inhibitors. 150 compounds, 40% hits. AID 2035, 2009
# HEK293 tox = Secondary Assay for Inhibitors of Human Galactokinase (GALK): HEK-293 Cell Viability Assay; 170 compounds, 10% hits; shares compounds with Pol eta inh-1; HEK-293 viability, ATP luminescence (CellTiter-Glo), 24/48 h; AID 2547, 2010; Potency, µM (series often up to 46.1 µM), most hits filed as inhibitors
# Pol kappa inh-2 = qHTS for Inhibitors of Polymerase Kappa: Confirmatory Assay for Cherry-picked Compounds; shares compounds with Pol eta inh-1; purified Pol-kappa, fluorescent strand-displacement substrate; Potency, µM, most hits filed as inhibitors; 920 compounds, 76% hits
# Pol eta inh-2 = qHTS for Inhibitors of Polymerase Eta: Confirmatory Assay for Cherry-picked Compounds; Pol eta primer extension, TAMRA/BHQ fluorescence, 10 min; 2,600 compounds, 64% hits; Potency, µM, most hits filed as inhibitors; AID 720502, 2013; shares compounds with Pol eta inh-1
# A number is an active result; i = inactive; ? = inconclusive; nt = no result given; [ ] = dose if it differs, or a comment. The call rests on the fitted dose curve; in most records, active means well fitted curve in the direction sought with a large enough effect; inconclusive means small, poorly fitted or top-dose-only effect, or another doubt; inactive means no such curve, though single readings can be large; an effect the other way counts as inactive or inconclusive.
SMILES,Pol kappa inh-1,WRN helicase inh,Pol eta inh-1,Pol iota inh,FEN1 inh,Pol beta inh,Pol iota confirm,Pol eta inh-2,others
COc1ccc(C2=Nc3ccccc3N(C(=O)c3ccc(C(F)(F)F)cc3)C2C(=O)Nc2c(C)cccc2C)cc1 (configuration not stated),nt,i,nt,nt,nt,nt,nt,nt,
CCOC(=O)c1cccc(NC(=O)c2cc3cc4cc(OC)ccc4nc3s2)c1,i,nt,?,i,?,?,?,?,Pol kappa inh-2=18.9
O=C(Nc1ccc2c(c1)C(=O)NC2=O)c1ccccc1,i,i,i,i,i,i,nt,nt,
O=C(O)c1cccc(-c2ccc(/C=C3/SC(=Nc4ccccc4)N(Cc4cccnc4)C3=O)o2)c1,?,?,7.1µM,?,?,?,38,43,PGK validate=6.5µM;Pol kappa inh-2=21
Cc1ccc(NC(=O)CN(C)C(=O)c2cc(-c3ccco3)nc3ccccc23)cc1,50µM,71µM,20µM,18µM,i,nt,42,60,
COCCNC(=O)Cn1nc(C)c2c(C)n(-c3ccc(C)cc3)nc2c1=O,i,nt,i,i,i,i,nt,nt,
CCOC(=O)N(O)c1ccc(C=Cc2ccccc2)cc1,79µM,?,13µM,25µM,i,nt,75,?,PGK validate=9.2µM;Pol kappa inh-2=17
CCNC(=O)C1(C)CCCN(C(=O)c2ccc(OC)c(F)c2)C1 (configuration not stated),nt,i,nt,nt,nt,nt,nt,nt,
N#Cc1ccc(C(S(=O)(=O)Cc2ccccc2)S(=O)(=O)Cc2ccccc2)cc1,nt,i,i,nt,nt,nt,nt,nt,
CC(NS(=O)(=O)c1ccc(Cl)cc1)C(=O)OCC(=O)Nc1ccc(N(C)C)cc1 (configuration not stated),i,i,i,i,i,nt,nt,nt,
Cc1ccccc1-n1c(SC/C(O)=C(\C#N)c2nc3ccccc3[nH]2)nnc1-c1ccncc1,i,i,?,?,i,?,nt,nt,
O=C(COC(=O)c1ccc(Br)o1)Nc1cccc(S(=O)(=O)N2CCOCC2)c1,i,i,i,i,i,nt,nt,nt,
COc1ccc(S(=O)(=O)N2CCOCC2)cc1NC(=O)CN1C(=O)NC2(CCC(C)CC2)C1=O (configuration not stated),nt,i,i,nt,nt,nt,nt,nt,
O=Nc1c(O)ccc2cc(S(=O)(=O)O)ccc12,?,i[11.6 µM],14.1µM,17.8µM,?,nt,nt,30.1,Pol kappa inh-2=16.8
COc1ccc(/C=N/NC(=O)c2cc(O)c(O)c(O)c2)cc1Cn1cc([N+](=O)[O-])cn1,4µM,8.9µM,2.8µM,3.2µM,?,0.56µM,8.4,15,PGK validate=?
CNc1c(Cl)cc(C=O)cc1Cl,i,nt,nt,i,i,nt,nt,nt,
O=C1C2CC=C(Cl)CC2C(=O)N1CCCCCCN1C(=O)C2CC=C(Cl)CC2C1=O (configuration not stated),79.4µM,?,20µM,17.8µM,i,20µM,59.7,30.1,
Cc1ccc(C)c(S(=O)(=O)Nc2ccc3oc(C)c(C(=O)O)c3c2)c1,79µM,56µM,10µM,14µM,?,8.9µM,34,27,
Cc1cc(C)cc(-n2cccc2/C=C2/C(=N)N3C(=NC2=O)SN=C3S(C)(=O)=O)c1,i,i[11.6 µM],39.8µM,?,i,44.7µM,nt,?,
COC1=CC(=O)c2c(ccc3ncnc(N)c23)C1=O,i,i,4.47µM,3.98µM,?,nt,4.23,8.49,
O=C(CCCN1C(=O)/C(=C\c2ccccc2)SC1=S)N1CCOCC1,i,i,i,i,i,nt,nt,nt,
O=C1ON=C(c2ccccc2)/C1=C/c1ccc(O)c(O)c1,i,?,22µM,?,?,i,nt,60,GALK confirm=?;GALK redox cs=i;HEK293 tox=i
O=C1C=C(N(CCO)Cc2ccccc2)c2ccccc2C1=O,i,i,20µM,4.5µM,i,i,nt,nt,GALK confirm=12µM;GALK redox cs=6µM;HEK293 tox=i
Cc1ccc(SCCc2cc[n+](CC(=O)c3ccccc3)cc2)cc1,i,i,i,i,i,i,nt,nt,
C=CCN1C(=O)/C(=C/c2ccc(OC(C)=O)c(OCC)c2[N+](=O)[O-])SC1=S,?,i,20µM,i,i,?,75,67,GALK confirm=?;GALK redox cs=42µM;HEK293 tox=?
O=C(CSc1ccsc1[N+](=O)[O-])NCc1ccco1,79µM,i[11.6 µM],22µM,?,i,?,67,30,Pol kappa inh-2=42
CC1=NN(c2ccc(C(=O)O)c(N)c2)C(=O)C1,89µM,i,22µM,1.3µM,i,10µM,60,34,
CCCCN(C(=O)c1cccc(-n2cccc2)c1)c1c(N)n(CCC)c(=O)[nH]c1=O,?,56µM,16µM,14µM,i,nt,30,38,

# Bioassay records: PubChem BioAssay, National Center for Advancing Translational Sciences (NCATS)
